Laboratory results as given in PubChem BioAssay AID2606 (The Scripps Research Institute Molecular Screening Center, 2010).
Out of some 320,000 compounds screened, about 160 (0.05%) were called active. For the sample, actives were picked, then their nearest neighbours and some compounds at random. Values without a mark were called inactive. No stated cut-off is given here; in the data, active means inhibition above about 38%; inactive means the rest.

These compounds were tested against Serine protease Rv3671c (Mycobacterium tuberculosis (strain ATCC 25618 / H37Rv)) (UniProt P9WHR9) (assay: inhibition of M. tuberculosis membrane protease Rv3671c – biochemical, fluorescence polarization, M. tuberculosis H37Rv, primary screen (AID 2606;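 further: extracellular domain of Rv3671c used as enzyme; 0% = enzyme with DMSO and 100% = no enzyme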)). Conditions: at 5.96 µM; hits give high values.
Chain of Serine protease Rv3671c (Mycobacterium tuberculosis (strain ATCC 25618 / H37Rv)) (P9WHR9 whole entry, looked up, the tested form may be a part): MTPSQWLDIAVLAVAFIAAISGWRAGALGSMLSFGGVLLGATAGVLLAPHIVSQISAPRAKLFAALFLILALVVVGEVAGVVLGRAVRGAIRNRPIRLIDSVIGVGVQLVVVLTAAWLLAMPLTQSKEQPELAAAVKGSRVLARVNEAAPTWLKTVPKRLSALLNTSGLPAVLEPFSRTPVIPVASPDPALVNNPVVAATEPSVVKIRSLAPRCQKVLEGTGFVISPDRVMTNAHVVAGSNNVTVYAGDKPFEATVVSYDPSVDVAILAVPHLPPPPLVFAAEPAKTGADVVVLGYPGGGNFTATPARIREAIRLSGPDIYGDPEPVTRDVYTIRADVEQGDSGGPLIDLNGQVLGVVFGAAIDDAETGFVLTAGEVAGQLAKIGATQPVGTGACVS

Row | SMILES | inhibition [%]
1 | O=C(COC(=O)c1cc(=O)[nH]c2ccccc12)Nc1nc(-c2cccc(Br)c2)cs1 | -76
2 | Cc1ccc(Cl)cc1NC(=O)C1CCN(S(C)(=O)=O)CC1 | 5.08
3 | NS(=O)(=O)c1ccc(NC(=S)Nc2ccc(Br)c(Cl)c2)cc1 | -3.02
4 | CCOc1ccc(CN(C)C(=O)c2ccc(=O)[nH]c2)cc1 | 0.46
5 | COc1ccc(/C=N/N=C/c2c[nH]c(=O)c(C#N)c2Nc2ccccc2)cc1 | -1.73
6 | O=C(NCc1ccc(Cl)cc1)c1cc2c(nc3sccn32)s1 | -4.26
7 | CC(C)(C)S(=O)(=O)c1ccccc1-c1noc(-c2ccccc2)c1C(N)=O | 8.18
8 | COC(=O)C1=C(C)N(C(C)c2ccccc2)C(=O)/C1=C\c1ccco1 (centres undefined) | 4.05
9 | CCC(C)c1ccc(NC(=O)COC(=O)C2CCCC2)cc1 (centres undefined) | -4.19
10 | COc1ccc(NC(=O)C2C3CCC(O3)C2C(=O)O)cc1OC (centres undefined) | -2.75
11 | O=C(NC1CC1)C1=C[C@H](c2coc3ccccc3c2=O)C[C@H](OCCCCO)O1 | 2.33
12 | CC(C)n1c(-c2ccncc2)n[nH]c1=S | -6.36
13 | CC(=O)c1ccc(N2CCN(C(=O)CCNC(=O)Cn3ccc4ccccc4c3=O)CC2)cc1 | -8.01
14 | CS(=O)(=O)c1ccccc1C(=O)Nc1ccc2sccc2c1 | -4.05
15 | CCN1CC=C2C(C#N)=C(N)C(C#N)(C#N)[C@H](c3ccoc3)[C@H]2C1 | 3.86
16 | C/C(=N/NC(=O)CN1CCN(S(=O)(=O)c2ccc(Br)cc2)CC1)c1ccncc1 | -1.08
17 | CCS(=O)(=O)N1Cc2ccccc2CC1C(=O)Nc1nc2ccc(F)cc2s1 (centres undefined) | -18.8
18 | COc1ccc(Cn2c(O)c(/C=C3/C=CC=N3)c(=O)[nH]c2=O)cc1 | -6.46
19 | COc1ccccc1NC(=S)N1CCN(C(c2ccccc2)c2ccccc2)CC1 | -3.52
20 | C/C(=N\NC(=O)c1ccc(CSc2nc(C)cc(C)n2)cc1)C1CCCCC1 | -1.11
21 | O=C(O)c1ccc2c(=O)n3c(nc2c1)/C(=C/c1ccc(Cl)c([N+](=O)[O-])c1)CC3 | 8.14
22 | CCOc1ccc(N(CC(=O)Nc2cccc(OC)c2)S(C)(=O)=O)cc1 | -3.74
23 | COc1ccc(NC(=O)c2cc([N+](=O)[O-])ccc2NC(=O)CNC2CCCCC2C)c(OC)c1 (centres undefined) | -11.9
24 | CCn1c(=O)cc(SCC(=O)NCCC2=CCCCC2)c2ccccc21 | 3.21
25 | CCCCn1c(=S)[nH]c2cc(S(=O)(=O)N3CCCCC3)ccc21 | -12.1
26 | COCCn1c(N)c(NCc2ccccc2)c(=O)[nH]c1=O | -10.5
27 | CN(C)CC(C)(C)CNC(=O)c1cc(Br)cc(Br)c1O | 9.55

Row | SMILES | inhibition [%]
28 | Cc1ccccc1CSc1nnc(CCCCCNC(=O)OC(C)(C)C)o1 | -2.88
29 | CCOC(=O)[C@@H]1[C@H]2COc3ccc(Br)cc3[C@H]2N2C(=O)N(c3ccc(Cl)cc3)C(=O)[C@@]12C | -4.24
30 | COc1ccc(O[C@H]2C=C[C@@H](c3ccccc3)O[C@@H]2CO/N=C/C[C@@H]2C=C[C@H](OC(C)=O)[C@@H](COC(C)=O)O2)cc1 | -1.84
31 | Cc1cnc(C(=O)N2CCCC(C(=O)c3ccc(C(F)(F)F)cc3)C2)cn1 (centres undefined) | -4.62
32 | Cc1cccc(C)c1NC(=O)N1CC=C(n2c(=O)[nH]c3ccccc32)CC1 | 1.3
33 | CCN(C(=O)Cc1c(C(=O)O)n(CC)c2ccccc12)c1ccccc1C | 4.47
34 | Cn1sc(=O)c2cc(S(=O)(=O)NC3CC3)ccc21 | -8.37
35 | O=C1c2ccccc2C(=O)N1CCC(O)C[N+](=O)[O-] (centres undefined) | -0.34
36 | O=C(COc1ccc(-c2ccccc2)cc1)NN=C1CCCC1 | -4.38
37 | COC(=O)COc1cccc2c(=O)n(CC(=O)NCc3ccccc3)ccc12 | -8.57
38 | O=C(Nc1cc(S(=O)(=O)Nc2ccc(Cl)cc2)ccc1O)c1ccc(F)cc1F | -20
39 | CCCCN(CCCC)C(=O)CCS(=O)(=O)c1ccc2c(c1)n(C)c(=O)c(=O)n2C | -1.54
40 | COc1ccc(C(=O)c2c3ccc([N+](=O)[O-])cc3[n+]([O-])n2CCCN)cc1 | -2.98
41 | C[C@@H]1NC(=O)[C@@]2(C)[C@@H](c3ccccc3)[C@H]3COc4ccccc4[C@@H]3N2C1=O | -7.74
42 | O=C(CN(c1cc(C(F)(F)F)ccc1Cl)S(=O)(=O)c1ccccc1)NCc1cccnc1 | 4.36
43 | C[C@@H](NC(=O)c1nc[nH]c1C(=O)N1CCN(C(=O)OC(C)(C)C)CC1)c1ccccc1 | -6.88
44 | CCOc1ccc(S(=O)(=O)N(CC(=O)NCC(F)(F)F)Cc2ccco2)cc1 | 4.73
45 | CC(=O)OCCOCn1cnn2c(=O)c(Br)c(C)nc12 | 9.74
46 | O=C(NCc1ccccc1)c1ccc(CNc2c(N3CCCC3)c(=O)c2=O)cc1 | 3.23
47 | COc1ccc(C(=O)OC(C)C(=O)NC2CCCC2)cc1S(=O)(=O)N1CCOCC1 (centres undefined) | -4.37
48 | COc1ccc(/C=C/C(=O)NC(=S)NN2CCCCC2c2cccnc2)cc1 (centres undefined) | -0.41
49 | Cc1ccc(S(=O)(=O)NC(=O)COc2ccccc2C)cc1 | 7.88
50 | COc1ccccc1C(=O)Nc1ccc(OCC(=O)N2CCCCC2)cc1 | -8.76
51 | O=C(NCc1ccccc1)[C@@H]1CSC2c3ccccc3C(=O)N21 (some centres undefined) | 5.62
52 | CC(C)CCNC(=O)c1cccnc1Sc1ccccc1 | -12.3
53 | COc1cccc(/C=C2\SC(=N)N(c3ccc(F)cc3)C2=O)c1 | 7.8
54 | O=C(Cn1ccc([N+](=O)[O-])n1)NCc1cccs1 | 2.31
